Reference: ChEMBL document CHEMBL3988442, “University of Dundee, Small-Polar-MMV Screening Library” (2021)

Each compound was assayed against T1, Arginase-2, mitochondrial (Homo sapiens) (UniProt P78540) (assay: in vitro enzyme assay to detect the production of urea directly proportional to the activity of Arginase II). Settings: 33.3 µM.
T1 sequence (whole entry): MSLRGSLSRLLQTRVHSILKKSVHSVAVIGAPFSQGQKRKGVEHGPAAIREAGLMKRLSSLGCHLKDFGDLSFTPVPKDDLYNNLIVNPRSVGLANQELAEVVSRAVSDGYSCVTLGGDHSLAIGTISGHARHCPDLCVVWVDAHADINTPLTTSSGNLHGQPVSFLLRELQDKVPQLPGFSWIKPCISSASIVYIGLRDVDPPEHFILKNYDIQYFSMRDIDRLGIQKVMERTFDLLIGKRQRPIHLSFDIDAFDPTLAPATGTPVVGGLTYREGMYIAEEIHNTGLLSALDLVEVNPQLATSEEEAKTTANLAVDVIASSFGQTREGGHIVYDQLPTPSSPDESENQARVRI
Format: functional
Design: scale not given: direction of the effect not stated beside the values
`CCC(=O)NCCc1cc(N2CCN(C(C)=O)CC2)nc(C2CC2)n1` gave a Percent Effect of 3.02%.
Work on `Cc1cc(NC(=O)NCc2cccnc2OC(C)C)n(C)n1` yielded a Percent Effect of -1.07%.
`CC(C)CCC(C)NC(=O)c1ccc(OCC(N)=O)cc1` (centres undefined) was tested, and the Percent Effect was -1.43%.
`CN(C)C(=O)COC[C@]12COC[C@H]1CN(Cc1ccoc1)C2` was tested, and the Percent Effect was 7.69%.
Work on `O=C(COCc1nc(-c2ccncc2)no1)N1CCCCCC1` yielded a Percent Effect of -55.2%.
Compound `CCN(CC)C(=O)CCNC(=O)Cc1nc(-c2ccco2)oc1C` has a Percent Effect of -0.521%.
`O=C1COc2c(cccc2C(=O)N2CCCCC2Cn2cccn2)N1` (centres undefined) was tested, and the Percent Effect was 3.16%.
Work on `CCN1CCCC1CN(CCN(C)C)S(=O)(=O)c1ccc(C#N)cc1` (centres undefined) yielded a Percent Effect of 0.909%.
`Cc1nsc(N2CCCN(c3nc(C4CC4)ns3)CC2)n1` gave a Percent Effect of 19.1%.
For `Cc1nc(CC(=O)N2CCCCC2c2ccn3ccnc3n2)cs1` (centres undefined), the Percent Effect was -3.02%.
`CN(Cc1ccc(F)cc1)CC1(O)CCN(C(=O)c2ccccc2)C1` (centres undefined) showed a Percent Effect of 1.16%.
For `Cc1nc(NC(=O)CN2CCc3c(nc(C(C)C)n3C)C2)sc1C`, the Percent Effect was -1.43%.
`Cc1cccc(-c2ccc3nc(C4CCN(CC5CC5)CC4)nn3c2)c1` was tested, and the Percent Effect was -0.399%.
`CC(O)CN1CCC(CNCc2c[nH]nc2C(C)(C)C)CC1` (centres undefined) gave a Percent Effect of -2%.
Compound `FC(F)(F)Cc1noc(CN2CCCC2c2noc(C3CC3)n2)n1` (centres undefined) has a Percent Effect of -10.8%.
Work on `COc1c(C2CCCN2CC(=O)Nc2cc(C)no2)c(C)nn1C` (centres undefined) yielded a Percent Effect of -2.03%.
`CCN(Cc1ccc2c(c1)OCCO2)S(=O)(=O)N(C)C(C)C` gave a Percent Effect of 0.356%.
`CN(Cc1cccc(F)c1)C(=O)CN1CCCCC1Cn1cncn1` (centres undefined) gave a Percent Effect of -4.14%.
With `Cc1nc(CN2CCCC2c2ccsc2)nc2ccccc12` (centres undefined) the Percent Effect was 7.1%.

What follows are compounds tested against T2, Proteasome subunit beta (Trypanosoma cruzi) (UniProt O96673) (assay: Trypanosoma cruzi proteasome chymotrypsin-like activity (TcProtChymo) assay.). Settings: 9.37 µM.
T2 sequence (whole entry): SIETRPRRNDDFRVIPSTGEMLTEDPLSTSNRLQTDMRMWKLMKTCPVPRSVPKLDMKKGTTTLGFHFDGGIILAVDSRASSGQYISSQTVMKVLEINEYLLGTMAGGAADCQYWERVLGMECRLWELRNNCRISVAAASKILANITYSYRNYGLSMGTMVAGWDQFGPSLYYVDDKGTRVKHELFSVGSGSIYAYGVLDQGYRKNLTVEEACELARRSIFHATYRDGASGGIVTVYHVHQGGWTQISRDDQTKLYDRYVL
Format: functional
Design: scale not given: direction of the effect not stated beside the values
Work on `O=C(c1cscn1)N1C[C@@H]2[C@@H](C1)OCC(=O)N2CC1CCCC1` yielded a Percent Effect of 16.5%.
`CN(CC(F)(F)F)C(=O)C1CSCN1C(=O)OC(C)(C)C` (centres undefined) was tested, and the Percent Effect was 11.9%.
Compound `Cc1nc(C2CCCN(C(=O)c3ccco3)C2)no1` (centres undefined) has a Percent Effect of 1.37%.
In the case of `Cn1ccc(C(=O)N2CCN(c3cc(C#N)ccn3)CC2)cc1=O`, the Percent Effect is reported as 7.21%.
`CC(=O)N1CCOCC2(CCN(Cc3ccc(C)s3)CC2)C1` gave a Percent Effect of 2.91%.
Compound `CCc1cccc(N2CCC(NC(=O)c3cc[nH]n3)CC2)c1` has a Percent Effect of 11.2%.
With `C[S+]([O-])c1nncn1CC(=O)c1ccc(Cl)c(Cl)c1` (centres undefined) the Percent Effect was 4.38%.
Work on `Cn1ccc(C(=O)N2CCN(c3ncccn3)CC2)cc1=O` yielded a Percent Effect of 6.13%.
`Cc1nccn1-c1cccc(C2CCCN(C3CCCCC3)C2)n1` (centres undefined) showed a Percent Effect of 14.8%.
With `CC(C)N1CCOCC2(CN(Cc3nccs3)CCO2)C1` (centres undefined) the Percent Effect was 16.7%.
`Cc1ccc2c(c1)OCCCC2NCc1nnc2n1CCCCC2` (centres undefined) was tested, and the Percent Effect was 0.772%.
Compound `NC(=O)c1csc(C(=O)N2CCCC(n3ccnc3)C2)c1` (centres undefined) has a Percent Effect of 7.72%.
Work on `Cc1cc(CN(C)C(=O)C2CCCN(C(=O)c3cccs3)C2)no1` (centres undefined) yielded a Percent Effect of 15.5%.
With `CS(=O)(=O)NCCNC(=O)C1(c2cccc(Cl)c2)CC1` the Percent Effect was 10.9%.
In the case of `CC(C)CCN1CCN(Cc2nc(C3CC3)no2)CC1`, the Percent Effect is reported as 9.38%.
Work on `Cc1nnc2n1CCN(Cc1csc(-c3ccc(F)cc3)n1)C2` yielded a Percent Effect of 5.75%.
In the case of `Cc1cc(NC(=O)NCC(C)O)n(C)n1` (centres undefined), the Percent Effect is reported as 12.2%.
With `O=C(c1cccc(NCCO)c1)N1CCOCC1` the Percent Effect was 19.3%.
`CNc1cc(C)nc(C2CN(Cc3ccc(C)nc3)CCO2)c1` (centres undefined) gave a Percent Effect of 4.84%.
With `Cc1ccc(CNC(=O)NCc2cccnc2N(C)C)s1` the Percent Effect was 1.35%.
For `CN(CCN1CCOCC1)C(=O)CCc1cccc(Cl)c1`, the Percent Effect was 12.2%.
`CCC(=O)NCCc1cc(N2CCN(C(C)=O)CC2)nc(C2CC2)n1` showed a Percent Effect of 10.3%.
`Cc1cc(NC(=O)NCc2cccnc2OC(C)C)n(C)n1` gave a Percent Effect of 19.4%.
For `CC(C)CCC(C)NC(=O)c1ccc(OCC(N)=O)cc1` (centres undefined), the Percent Effect was 10.5%.
In the case of `CN(C)C(=O)COC[C@]12COC[C@H]1CN(Cc1ccoc1)C2`, the Percent Effect is reported as 2.49%.
Compound `O=C(COCc1nc(-c2ccncc2)no1)N1CCCCCC1` has a Percent Effect of 8.65%.
`CCN(CC)C(=O)CCNC(=O)Cc1nc(-c2ccco2)oc1C` gave a Percent Effect of 17.3%.
With `O=C1COc2c(cccc2C(=O)N2CCCCC2Cn2cccn2)N1` (centres undefined) the Percent Effect was 14.6%.
`CCN1CCCC1CN(CCN(C)C)S(=O)(=O)c1ccc(C#N)cc1` (centres undefined) showed a Percent Effect of 3.73%.
`Cc1nsc(N2CCCN(c3nc(C4CC4)ns3)CC2)n1` gave a Percent Effect of 10.1%.
With `Cc1nc(CC(=O)N2CCCCC2c2ccn3ccnc3n2)cs1` (centres undefined) the Percent Effect was 12.6%.
Work on `CN(Cc1ccc(F)cc1)CC1(O)CCN(C(=O)c2ccccc2)C1` (centres undefined) yielded a Percent Effect of 9.98%.
In the case of `Cc1nc(NC(=O)CN2CCc3c(nc(C(C)C)n3C)C2)sc1C`, the Percent Effect is reported as 19.8%.
`Cc1cccc(-c2ccc3nc(C4CCN(CC5CC5)CC4)nn3c2)c1` gave a Percent Effect of 10.2%.
`CC(O)CN1CCC(CNCc2c[nH]nc2C(C)(C)C)CC1` (centres undefined) gave a Percent Effect of 11.9%.
`FC(F)(F)Cc1noc(CN2CCCC2c2noc(C3CC3)n2)n1` (centres undefined) showed a Percent Effect of 5.59%.
Compound `COc1c(C2CCCN2CC(=O)Nc2cc(C)no2)c(C)nn1C` (centres undefined) has a Percent Effect of 6.82%.
With `CCN(Cc1ccc2c(c1)OCCO2)S(=O)(=O)N(C)C(C)C` the Percent Effect was 3.38%.
With `CN(Cc1cccc(F)c1)C(=O)CN1CCCCC1Cn1cncn1` (centres undefined) the Percent Effect was 9.32%.
`Cc1nc(CN2CCCC2c2ccsc2)nc2ccccc12` (centres undefined) was tested, and the Percent Effect was 13.6%.

Organism: Homo sapiens
Experiment: To identify inhibition of the IFN signalling (Jak-Stat) pathway via expression of an eGFP reporter gene under the control of an IFN-stimulated response element (ISRE) containing MxA promoter.
Format: functional
Design: scale not given: direction of the effect not stated beside the values
Settings: 30 µM
For `O=C(c1cscn1)N1C[C@@H]2[C@@H](C1)OCC(=O)N2CC1CCCC1`, the Percent Effect was 0.71%.
`CN(CC(F)(F)F)C(=O)C1CSCN1C(=O)OC(C)(C)C` (centres undefined) was tested, and the Percent Effect was 2.3%.
Work on `Cc1nc(C2CCCN(C(=O)c3ccco3)C2)no1` (centres undefined) yielded a Percent Effect of 16%.
For `Cn1ccc(C(=O)N2CCN(c3cc(C#N)ccn3)CC2)cc1=O`, the Percent Effect was 6.78%.
`CC(=O)N1CCOCC2(CCN(Cc3ccc(C)s3)CC2)C1` was tested, and the Percent Effect was -1.39%.
`CCc1cccc(N2CCC(NC(=O)c3cc[nH]n3)CC2)c1` showed a Percent Effect of 28.6%.
In the case of `C[S+]([O-])c1nncn1CC(=O)c1ccc(Cl)c(Cl)c1` (centres undefined), the Percent Effect is reported as -5.62%.
Work on `Cn1ccc(C(=O)N2CCN(c3ncccn3)CC2)cc1=O` yielded a Percent Effect of 4.12%.
Work on `Cc1nccn1-c1cccc(C2CCCN(C3CCCCC3)C2)n1` (centres undefined) yielded a Percent Effect of 2.91%.
`CC(C)N1CCOCC2(CN(Cc3nccs3)CCO2)C1` (centres undefined) showed a Percent Effect of 3.46%.
With `Cc1ccc2c(c1)OCCCC2NCc1nnc2n1CCCCC2` (centres undefined) the Percent Effect was -5.39%.
Compound `NC(=O)c1csc(C(=O)N2CCCC(n3ccnc3)C2)c1` (centres undefined) has a Percent Effect of -1.55%.
With `Cc1cc(CN(C)C(=O)C2CCCN(C(=O)c3cccs3)C2)no1` (centres undefined) the Percent Effect was -5.21%.
`CS(=O)(=O)NCCNC(=O)C1(c2cccc(Cl)c2)CC1` showed a Percent Effect of -17.9%.
Work on `CC(C)CCN1CCN(Cc2nc(C3CC3)no2)CC1` yielded a Percent Effect of 2.9%.
For `Cc1nnc2n1CCN(Cc1csc(-c3ccc(F)cc3)n1)C2`, the Percent Effect was 4.35%.
Compound `Cc1cc(NC(=O)NCC(C)O)n(C)n1` (centres undefined) has a Percent Effect of -5.12%.
`O=C(c1cccc(NCCO)c1)N1CCOCC1` gave a Percent Effect of 28.8%.
Compound `CNc1cc(C)nc(C2CN(Cc3ccc(C)nc3)CCO2)c1` (centres undefined) has a Percent Effect of 0.717%.
For `Cc1ccc(CNC(=O)NCc2cccnc2N(C)C)s1`, the Percent Effect was 19.1%.
`CN(CCN1CCOCC1)C(=O)CCc1cccc(Cl)c1` was tested, and the Percent Effect was 17.3%.
For `CCC(=O)NCCc1cc(N2CCN(C(C)=O)CC2)nc(C2CC2)n1`, the Percent Effect was 16.2%.
Compound `Cc1cc(NC(=O)NCc2cccnc2OC(C)C)n(C)n1` has a Percent Effect of 4.52%.
Work on `CC(C)CCC(C)NC(=O)c1ccc(OCC(N)=O)cc1` (centres undefined) yielded a Percent Effect of 11.1%.
`CN(C)C(=O)COC[C@]12COC[C@H]1CN(Cc1ccoc1)C2` was tested, and the Percent Effect was 5.51%.
Compound `O=C(COCc1nc(-c2ccncc2)no1)N1CCCCCC1` has a Percent Effect of 15.5%.
`CCN(CC)C(=O)CCNC(=O)Cc1nc(-c2ccco2)oc1C` showed a Percent Effect of -3.68%.
`O=C1COc2c(cccc2C(=O)N2CCCCC2Cn2cccn2)N1` (centres undefined) was tested, and the Percent Effect was 10.8%.
Work on `CCN1CCCC1CN(CCN(C)C)S(=O)(=O)c1ccc(C#N)cc1` (centres undefined) yielded a Percent Effect of 3.29%.
For `Cc1nsc(N2CCCN(c3nc(C4CC4)ns3)CC2)n1`, the Percent Effect was 5.1%.
`Cc1nc(CC(=O)N2CCCCC2c2ccn3ccnc3n2)cs1` (centres undefined) showed a Percent Effect of 7.12%.
With `CN(Cc1ccc(F)cc1)CC1(O)CCN(C(=O)c2ccccc2)C1` (centres undefined) the Percent Effect was 15.7%.
Work on `Cc1nc(NC(=O)CN2CCc3c(nc(C(C)C)n3C)C2)sc1C` yielded a Percent Effect of 15%.
`Cc1cccc(-c2ccc3nc(C4CCN(CC5CC5)CC4)nn3c2)c1` was tested, and the Percent Effect was 8.44%.
In the case of `CC(O)CN1CCC(CNCc2c[nH]nc2C(C)(C)C)CC1` (centres undefined), the Percent Effect is reported as 13.9%.
In the case of `FC(F)(F)Cc1noc(CN2CCCC2c2noc(C3CC3)n2)n1` (centres undefined), the Percent Effect is reported as 7.37%.
`COc1c(C2CCCN2CC(=O)Nc2cc(C)no2)c(C)nn1C` (centres undefined) was tested, and the Percent Effect was 0.794%.
`CCN(Cc1ccc2c(c1)OCCO2)S(=O)(=O)N(C)C(C)C` showed a Percent Effect of 9.12%.
`CN(Cc1cccc(F)c1)C(=O)CN1CCCCC1Cn1cncn1` (centres undefined) gave a Percent Effect of -1.75%.
Compound `Cc1nc(CN2CCCC2c2ccsc2)nc2ccccc12` (centres undefined) has a Percent Effect of 23.7%.
